Compound activity from PubChem.
PRMT1 FP inh: inhibitors of human PRMT1; Q99873; recombinant PRMT1, activity-based probe fluorescence polarization; inhibition, % at 2.79 µM; 370,000 compounds, 1.3% hits;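 active = inhibition above about 21% made by adding two undisclosed values, limit read from the data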
UHRF1 binding: UHRF1 methyl-DNA binding inhibition; UHRF1 binding to methylated oligo, TR-FRET; inhibition, % at 4.4 µM; 370,000 compounds, 0.75% hits; in the data active = inhibition above about 21%;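 also: UHRF1 SRA domain binding a hemimethylated CpG hairpin DNA probe; 0% = median of test compound wells and 100% = reference inhibitor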
rCAG RNA binder: r(CAG) repeat RNA binding; TO-PRO-1 dye displacement fluorescence; inhibition, % at 3 µM; 370,000 compounds, 1.3% hits; AID 651821;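 active = inhibition above the plate cutoff, the mean of all test compounds on that plate plus 3 SD, cut at about 35% in these data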;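 also: 0% = DMSO alone and 100% = 100 µM mitoxantrone as full dye displacement; higher means more dye released from RNA so lower well fluorescence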
LEDGF integ inh: blocks HIV-1 LEDGF/p75-dependent DNA integration | TR-FRET IN-LEDGF/p75 DNA integration, Eu/Cy5 | AID 743269 | 370,000 compounds, 0.64% hits | inhibition, % at 3.7 µM;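 active = inhibition above the screen-wide mean plus 3 SD, cut at about 13% in these data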;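 also: signal is the Cy5 over europium emission ratio at 671 and 618 nm; 0% = plate median of compound wells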
ABHD5-PLIN5 inh: inhibitors of human ABHD5-perilipin-5 interaction. AID 602281. inhibition, % at 4 µM. Split G. princeps luciferase complementation, luminescence, 4 h. Q00G26+Q8WTS1. 360,000 compounds, 0.78% hits;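 active = inhibition above the mean inhibition across every tested compound plus 3 SD, cut at about 22% in these data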;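 also: 0% = DMSO only wells and the 100% control is not disclosed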
MBD2 inh: MBD2-methylated oligo binding inhibition; 370,000 compounds, 0.31% hits; inhibition, % at 4.4 µM; TR-FRET, MBD2 binding to methylated oligonucleotide; Q9UBB5; AID 686964; in the data active = inhibition above about 13%
Target sequence (Q9UBB5 whole entry, looked up): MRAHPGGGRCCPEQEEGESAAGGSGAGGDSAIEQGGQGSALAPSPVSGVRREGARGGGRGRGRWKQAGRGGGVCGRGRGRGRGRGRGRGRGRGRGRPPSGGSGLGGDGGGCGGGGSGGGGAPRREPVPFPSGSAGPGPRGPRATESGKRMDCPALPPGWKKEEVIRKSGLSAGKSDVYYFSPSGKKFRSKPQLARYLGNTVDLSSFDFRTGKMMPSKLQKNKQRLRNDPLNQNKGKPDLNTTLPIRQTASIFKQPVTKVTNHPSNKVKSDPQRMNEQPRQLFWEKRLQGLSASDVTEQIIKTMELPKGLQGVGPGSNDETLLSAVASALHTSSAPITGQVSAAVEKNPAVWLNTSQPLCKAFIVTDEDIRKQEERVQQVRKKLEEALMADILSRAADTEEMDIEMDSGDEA
Numbers without * were called inactive. Shown are actives, neighbours in structure and some others; about 4.1% of the full set was active somewhere.

For CCNC(=O)N1C[C@H]2CON(C)[C@H]2C[C@H]1c1ccc(N2CCCCC2)cc1 the results were PRMT1 FP inh 4.0, UHRF1 binding 5.0, rCAG RNA binder -1.5, LEDGF integ inh -1.6 and MBD2 inh 4.9.
`CN(C)c1ccc(/C=C/c2ccc3c4ccccc4ccc3[n+]2-c2ccccc2)cc1` gave PRMT1 FP inh 2.9, UHRF1 binding 11.7, rCAG RNA binder 30.0, LEDGF integ inh -5.6, ABHD5-PLIN5 inh 36.8* and MBD2 inh -3.3.
`COc1ccc(N2CCN(C(=O)c3cc4c(s3)-c3ccccc3S(=O)(=O)C4)CC2)cc1` gave PRMT1 FP inh -1.7, UHRF1 binding 22.3*, rCAG RNA binder 0.9, LEDGF integ inh 0.7, ABHD5-PLIN5 inh -0.3 and MBD2 inh 4.8.
COC(=O)c1cc2c(c3c4ccccc4n(S(=O)(=O)c4ccc(OC)cc4)c13)C(=O)N(Cc1ccco1)C2 was read as PRMT1 FP inh 6.0, UHRF1 binding 2.1, rCAG RNA binder 24.6, LEDGF integ inh 2.6 and MBD2 inh 2.5.
Screening O=C1/C(=C/Nc2ccc3c(c2)OCO3)CCc2ccccc21 returned PRMT1 FP inh 22.8*, UHRF1 binding -14.3, rCAG RNA binder 6.1, LEDGF integ inh -1.0, ABHD5-PLIN5 inh -7.0 and MBD2 inh -11.3.
For Nc1c(/C=C2/C=CC(=O)C(O)=C2)c(=O)nc2sc(CC(=O)N3CCCC3)nn12 the results were PRMT1 FP inh 4.6, UHRF1 binding 9.3, rCAG RNA binder 20.2, LEDGF integ inh 8.0, ABHD5-PLIN5 inh 1.4 and MBD2 inh -2.8.
Screening O=C(Cn1sc2ccccc2c1=O)NC12CC3CC(CC(C3)C1)C2 returned ABHD5-PLIN5 inh 59.4*.
For CCOc1ccccc1-n1c(=S)sc2c(=O)n(-c3ccc(C)cc3)c(=S)[nH]c21 the results were PRMT1 FP inh 73.0*, UHRF1 binding 0.5, rCAG RNA binder 9.3, LEDGF integ inh 4.0, ABHD5-PLIN5 inh -5.7 and MBD2 inh -1.3.
`CCCSc1nc2cc(C)c(C)cc2n1CC(C)O` (configuration not stated) gave PRMT1 FP inh -1.0, UHRF1 binding 22.0*, rCAG RNA binder -5.2, LEDGF integ inh 1.2, ABHD5-PLIN5 inh 0.1 and MBD2 inh 6.3.
`CCC(CC)C(=O)N(C)c1c(C)nc2c(OCc3ccccc3C)cccn12` gave PRMT1 FP inh 8.3, UHRF1 binding 3.5, rCAG RNA binder -2.5, LEDGF integ inh 2.8, ABHD5-PLIN5 inh 8.3 and MBD2 inh 6.4.
Cc1nn(-c2ccccc2Cl)c(Cl)c1/C=N/Nc1cccc(C(=O)O)c1 was read as PRMT1 FP inh 1.1, UHRF1 binding 0.9, rCAG RNA binder 18.8, LEDGF integ inh 1.5, ABHD5-PLIN5 inh -0.6 and MBD2 inh 3.1.
For Cc1ccc(CCNS(=O)(=O)c2c(C)nc3sccn3c2=O)cc1 the results were PRMT1 FP inh -4.4, UHRF1 binding 23.3*, rCAG RNA binder 2.6, LEDGF integ inh 8.7, ABHD5-PLIN5 inh 4.8 and MBD2 inh 4.8.
C#CCN(C[C@@H]1[C@@H](OC(=O)NCc2ccccc2)[C@@H](OC(=O)NCc2ccccc2)CN(C(=O)OC(C)C)N1C(=O)OC(C)C)S(=O)(=O)c1ccc(C)cc1 was read as PRMT1 FP inh -5.0, UHRF1 binding 23.2*, rCAG RNA binder 4.0, LEDGF integ inh -2.2, ABHD5-PLIN5 inh 15.8 and MBD2 inh 8.7.
`COc1ccc(NC(=O)CCCNS(=O)(=O)c2ccc3[nH]c(=O)oc3c2)cc1OC` gave PRMT1 FP inh 7.5, UHRF1 binding 0.7, rCAG RNA binder 2.8, LEDGF integ inh -3.0 and MBD2 inh 1.8.
Screening COC(=O)[C@]12C[C@H](CC(=O)NCc3ccc(OC)c(OC)c3)C(=O)N(CCC3=CCCCC3)C1=C[C@H](C(C)C)O[C@@H]2C1CC1 returned PRMT1 FP inh 3.2, UHRF1 binding -2.5, rCAG RNA binder 2.5, LEDGF integ inh 0.8 and MBD2 inh -0.4.
For O=C(C=Cc1ccccc1)c1cc(Br)ccc1O the results were PRMT1 FP inh -3.7, UHRF1 binding -0.5, rCAG RNA binder 0.9, LEDGF integ inh 1.2, ABHD5-PLIN5 inh 16.8 and MBD2 inh -3.7.
Screening CN(C(=O)CCc1cn(C)c2ccccc12)c1ccc(Oc2cccnc2)cc1 returned PRMT1 FP inh 0.2, UHRF1 binding -1.7, rCAG RNA binder 3.0, LEDGF integ inh -2.2 and MBD2 inh 4.8.
O=C(NCc1ccccc1Cl)C1CCN(S(=O)(=O)N2CCCC2)CC1 was read as PRMT1 FP inh 1.8, UHRF1 binding 4.2, rCAG RNA binder -2.9, LEDGF integ inh -3.9, ABHD5-PLIN5 inh -7.2 and MBD2 inh 3.2.
`Cc1oc2cc([N+](=O)[O-])c(O)c([N+](=O)[O-])c2c1C(=O)c1ccc(Cl)cc1` gave PRMT1 FP inh 6.2, UHRF1 binding -6.3, rCAG RNA binder 35.6*, LEDGF integ inh 9.5, ABHD5-PLIN5 inh 2.4 and MBD2 inh -9.6.
`CN1CCCCC(NC(=O)c2c(F)cccc2F)C1=O` (configuration not stated) gave PRMT1 FP inh 4.7, UHRF1 binding 2.6, rCAG RNA binder -0.4, LEDGF integ inh -1.2 and MBD2 inh 0.5.
`Cc1ccc2sc(N(CCCN(C)C)C(=O)CCS(=O)(=O)c3ccccc3)nc2c1C` gave PRMT1 FP inh -1.8, UHRF1 binding -2.5, rCAG RNA binder 1.6, LEDGF integ inh 1.2, ABHD5-PLIN5 inh 16.6 and MBD2 inh -3.7.
Screening c1ccc(-c2nc(-c3ccco3)n3ccccc23)cc1 returned PRMT1 FP inh 23.7*, UHRF1 binding 3.3, rCAG RNA binder 24.2, LEDGF integ inh 5.5, ABHD5-PLIN5 inh 11.4 and MBD2 inh -1.2.
Screening COc1ccccc1NC(=O)/C(=C/c1cccc([N+](=O)[O-])c1)c1ccccc1 returned PRMT1 FP inh 1.5, UHRF1 binding 46.7*, rCAG RNA binder 2.6, LEDGF integ inh -4.5, ABHD5-PLIN5 inh -5.7 and MBD2 inh -3.4.
`CN1CCC(N[C@@H](Cc2c[nH]c3ccccc23)C(=O)NCC(c2ccccc2)c2ccccc2)(C(=O)NC2CCCCC2)CC1` gave PRMT1 FP inh -4.5, UHRF1 binding -1.3, LEDGF integ inh 1.9 and MBD2 inh 5.0.
For CNc1ccc2c3c(cccc13)C(=O)N(C)C2=O the results were PRMT1 FP inh active, UHRF1 binding inactive, rCAG RNA binder inactive, LEDGF integ inh 1.1, ABHD5-PLIN5 inh -11.1 and MBD2 inh -145.2.
For CCOC(=O)N1CCC(NC(=O)c2cc(C(=O)NCc3ccc(F)cc3)ccc2CO)CC1 the results were PRMT1 FP inh -0.9, UHRF1 binding 22.6*, rCAG RNA binder 3.6, LEDGF integ inh 8.7, ABHD5-PLIN5 inh 0.3 and MBD2 inh 11.2.
